Records with an inconclusive call do not appear. Unmarked numbers belong to inactive results. The source made the active and inactive calls. Calls follow the shape of the dose curve; as a rule, active = well fitted inhibition curve with a large enough effect; inconclusive = small, poorly fitted or top-dose-only effect; inactive = no such curve, though single readings can be large or run the other way.
assay: Confirmation assay for measurement of the activity of small molecule inhibitors on Zika virus induced Caspase-3 activity in human astrocytes; conditions: ZIKV-induced caspase-3/7 luminescence, 6 h; series mostly up to 46.1 µM; activity, negative = inhibition: at the top concentration
Excerpt: National Center for Advancing Translational Sciences [NCATS] Johns Hopkins University School of Medicine Florida State University Assay Overview: Increase in the Caspase-3 activity indicates an activation of apoptosis cell death pathway caused by Zika virus infection in certain types of neuronal cells including human neural progenitor cells (hNPCs), astrocytes, and astrocytoma cell line (SNB-19). This cell-based caspase-3 activity assay measures the increased caspase-3 activity in the human astrocytes after a 6-hour Zika virus infection with a luminescence readout. A decrease in the luminescence signal in this assay by small molecule treatment indicates an inhibitory effect of that small molecule on the Zika virus induced caspase-3 activity that may correlate with its effect on reduction of Zika virus caused cell death.
Assay Protocol Summary: The medium for astrocytes contains AM basal medium (ScienCell, Cat.# 1801), AGS (ScienCell, Cat.# 1801), 10% FBS, and 1% Pen/Strep. A Caspase-Glo 3/7 assay kit (catalog number G8092; Promega, Madison, WI) was used to detect caspase-3 activity induced by Zika virus infection in human cells. The reagent mixture was reconstituted as described in the protocol from the manufacturer. Polystyrene tissue culture treated and PDL coated white plates were obtained from Greiner Bio-One (Monroe, NC). Cells were seeded in 384- or 1536-well assay plates and cultured at 37 C with 5% CO2 for 16 to 20 hours. The typical cell seeding density in the 1536-well plate assay is 350 cells/well in 3 ul medium for astrocytes in tissue culture treated plates. Compounds were added to cells and incubated for one hour before addition of ZIKV solution to cells (2 FFU/cell). After incubation at 37 C with 5% CO2 for 6 hours, the reagent mixture of Caspase-Glo 3/7 assay kit was added to each well, followed by incubation at room temperature for 30 minutes. The luminescence intensity of the assay plates was measured using a ViewLux plate reader (PerkinElmer). Data were normalized by using the cell-containing wells without ZIKV as a negative control (0% induction of caspase 3/7 activity) and wells containing ZIKV infected cells (Caspase-3 activity induced) as a positive control (100% induction of caspase 3 activity). The percentage inhibitions of the increased Caspase-3 activity by small molecule inhibitors were then calculated.

SMILES	Potency	activity, negative = inhibition
CC(=Cc1ccccc1)C=C1SC(=S)N(CC(=O)O)C1=O	19.5 µM (active)	–
CCCCCCOc1ccccc1C(N)=O	–	-10.9%
CNC1[C@H](O)C(O[C@@H]2C(O)C(O[C@H]3O[C@H]([C@@H](C)NC)CC[C@H]3N)[C@@H](N)C[C@H]2N)OC[C@]1(C)O (stereo not given in full)	–	27.9%
O=C(/C=C/c1ccccc1)NCCO	–	-18.6%
CC(C(=O)O)c1ccc(C(=O)c2ccccc2)s1 (stereo not given)	6.15 µM (active)	–
Oc1ccc(/C=C/c2cc(O)cc(O)c2)cc1	15.5 µM (active)	–
O=C(O)c1ccccc1Nc1cccc(C(F)(F)F)c1	6.9 µM (active)	–
CN(C)c1ccc2cc(C(=O)N[C@@H](CCCN=C(N)CCl)C(=O)NCc3ccccc3)ccc2c1	–	-11.3%
COc1cccc(-c2cc(=O)c3ccccc3o2)c1N	6.9 µM (active)	–
COc1cc2nc(N3CCN(C(=O)C4CCCO4)CC3)nc(N)c2cc1OC (stereo not given)	10.9 µM (active)	–
c1ccc2[nH]c(-c3cscn3)nc2c1	9.75 µM (active)	–
Nc1ccc(-c2ccc3ccccc3n2)cc1	4.35 µM (active)	–
CC(=O)Oc1cccc2c1C(=O)c1c(OC(C)=O)cc(C(=O)O)cc1C2=O	15.5 µM (active)	–
Cc1ccc(C(=O)c2ccc(CC(=O)O)n2C)cc1	–	-0.261%
CC(C)OC(=O)CCCC=CC[C@@H]1[C@H](C=C[C@@H](O)COc2cccc(C(F)(F)F)c2)[C@H](O)C[C@@H]1O	–	38.6%
C[C@@H](N)c1ccc(C(=O)Nc2ccnc3[nH]ccc23)cc1	–	0.169%
CC(C)Oc1ccc2c(=O)c(-c3ccccc3)coc2c1	10.9 µM (active)	–
CCCCC1C(=O)N(c2ccccc2)N(c2ccc(O)cc2)C1=O (stereo not given)	–	-36.2%
O=c1c2ccccc2nc2n1CCc1c-2[nH]c2ccccc12	4.89 µM (active)	–
Nc1ncnc2c1ncn2[C@@H]1O[C@@H](CO)[C@H](O)[C@H]1O	–	-6.91% [at 23.8 µM]

SMILES	Potency	activity, negative = inhibition
Cc1nc(N)sc1-c1ccnc(Nc2ccc(N3CCOCC3)cc2)n1	–	-7.98%
Oc1cc(O)cc(/C=C/c2ccc(O)c(O)c2)c1	6.9 µM (active)	–
COc1cc2nc(-c3ccc(N4CCN(C)CC4)cc3)nc(NCCN3CCOCC3)c2cc1OC	–	-9.03%
CC1=C(CO)C(=O)O[C@@H]([C@@H](C)[C@H]2CC[C@H]3[C@@H]4C[C@H]5O[C@]56[C@@H](O)C=CC(=O)[C@]6(C)[C@@H]4CC[C@]23C)C1	–	-6.03%
Cc1cccc(C#Cc2ccccc2)n1	6.15 µM (active)	–
O=S(=O)(O)CCSSCCS(=O)(=O)O	–	2.17%
O=C(O)c1cc([N+](=O)[O-])ccc1NCCCc1ccccc1	8.69 µM (active)	–
O=C1c2ccccc2-[n+]2ccc3c([nH]c4ccccc43)c21	7.74 µM (active)	–
C/C(=N\O)c1ccc(OCC(=O)N2CCCCC2)cc1	9.75 µM (active)	–
COc1ccc(/C=C/C(=O)Nc2ccccc2C(=O)O)cc1OC	13.8 µM (active)	–
O=C(O)[C@H](CC(=O)N1C[C@@H]2CCCC[C@H]2C1)Cc1ccccc1	–	1.15%
O=S(=O)(O)c1ccc2nc(-c3ccccc3)[nH]c2c1	1.95 µM (active)	–
O=C1NC(=O)C(=Cc2ccc(-c3ccc(F)cc3)o2)S1	12.3 µM (active)	–
NC1CCC(Nc2nc(Nc3ccc(C(=O)N4CCCCC4)cc3)c3ncn(-c4cccc(F)c4)c3n2)CC1 (stereo not given)	–	55.7%
CCC(C(=O)O)c1ccc(N2Cc3ccccc3C2=O)cc1 (stereo not given)	6.9 µM (active)	–
Cc1[nH]c(C=C2C(=O)Nc3ccccc32)c(C)c1CCC(=O)O	–	-2.09%
CCCS(=O)c1ccc2nc(NC(=O)OC)[nH]c2c1 (stereo not given)	13.8 µM (active)	–
N#C/C(=C\c1ccc(O)c(O)c1)C(=O)Nc1ccccc1	21.8 µM (active)	–
COc1ccc(-c2coc3cc(O)ccc3c2=O)cc1	15.5 µM (active)	–
COc1cccc(-c2ccc(NC(=O)C3=C(C(=O)O)CCC3)c(F)c2)c1	2.45 µM (active)	–
